# Results taken from PubChem BioAssay (NCATS).
# Assay: High-throughput drug toxicity screening in the BPDCN cell line Gen2.2 (AID 1224824)
# Settings: Gen2.2 BPDCN cells; at 45.8 µM (top of the series) unless noted
# From the text: Blastic plasmacytoid dendritic cell neoplasm (BPDCN) is a rare, aggressive and largely incurable hematologic malignancy originating from plasmacytoid dendritic cells (pDCs). Although an initial response to chemotherapy is common, BPDCN prognosis is extremely poor and most patients relapse with drug-resistant disease leading to a median overall survival of ~1 year after diagnosis. To explore novel potential therapeutic strategies in BPDCN, we performed a high-throughput drug toxicity screening in BPDCN cell liens, using of a library of 1,912 small molecules, enriched for compounds that are either approved or in early stages of development for cancer therapy.
# A total of 500 exponentially growing Gen2.2 cells were seeded per well in 5 uL of media (RPMI + Glutamine, without phenol red plus10% FBS and 1X Pen/Strep) into 1536-well solid white high base tissue culture treated Greiner One Bio Plates (789173-F), using a multidrop combi dispenser and a small sterile cassette. Compounds and controls totaling 23nL per well (negative control DMSO and positive control 9.2 uM Bortezomib-final) were immediately added to the plates using a 1536 head pin tool from Kalypsys. The plates were then covered with stainless steel gasket lids from Kalypsys and incubated for 48 hours at 37C under 95% relative humidity with 5% CO2. After 48 hours, the plates were removed and allowed to reach room temperature before 3 uL of Cell Titer Glo reagent (Promega) were added using an Aurora Flying Reagent Dispenser Bioraptor. The plates were then spun at 1000 rpms to remove bubbles and incubated for 15 minutes at room temperature before reading on a ViewLux using a luminescent filter with a 10 second exposure. The relative luciferase units were used to calculated percent activity using DMSO as 100% and Bortezomib as 0%.
row,Compound,"cell viability, % of control (lower = more cytotoxic)"
1,c1ccc(-c2nn3c(c2-c2ccnc4cc(OCCN5CCOCC5)ccc24)CCC3)nc1,857%
2,Cc1oncc1C(=O)Nc1ccc(C(F)(F)F)cc1,32.8%
3,Cc1cc([C@@H](C)Nc2ccccc2C(=O)O)c2nc(N3CCOCC3)cc(=O)n2c1,13.7% [at 92.2 µM]
4,CN(C)C(=O)c1ccc(S(=O)(=O)c2ccc(NC(=O)[C@@](C)(O)C(F)(F)F)c(Cl)c2)cc1,41.1%
5,Oc1ccc(C2CNCCc3c2cc(O)c(O)c3Cl)cc1 (stereo not given),156%
6,OCCC#Cc1nc(-c2ccc(F)cc2)c(-c2ccncc2)n1CCCc1ccccc1,98.7%
7,COc1cc2nccc(Oc3ccc(NC(=O)NC4CC4)c(Cl)c3)c2cc1C(N)=O,10.1%
8,O=C1CCC(N2C(=O)c3ccccc3C2=O)C(=O)N1 (stereo not given),167%
9,O=C(O)COCCN1CCN(C(c2ccccc2)c2ccc(Cl)cc2)CC1 (stereo not given),178%
10,Cc1cn[nH]c1,120%
11,CCOC(=O)C1=C[C@]2(CC)CCCN3CCc4c(n1c1ccccc41)[C@@H]32,13.3%
12,Cc1cccc(-c2nn(C(=S)Nc3ccccc3)cc2-c2ccnc3ccccc23)n1,560%
13,Cc1cc(SCc2sc(-c3ccc(C(F)(F)F)cc3)nc2C)ccc1OCC(=O)O,101%
14,CC(C[N+](C)(C)C)OC(N)=O (stereo not given),120%
15,O=C(Nc1nc2ccccc2n1CCN1CCOCC1)c1cccc([N+](=O)[O-])c1,43.3%
16,COc1nc(-c2ccc3c(c2)OCO3)n(-c2ccc(NC(=O)CSc3ccccc3)cc2)n1,127%
17,CCOc1cc(C=C2C(=O)N(c3ccccc3)N=C2C)cc(Cl)c1OCC(=O)OC,14.1%
18,OCCn1cc(-c2cnc3nnn(Cc4ccc5ncccc5c4)c3n2)cn1,140%
19,Nc1nc2ccc(OC(F)(F)F)cc2s1,93.2%
20,CCC(C)(C)C(=O)O[C@H]1C[C@@H](C)C=C2C=C[C@H](C)[C@H](CC[C@@H]3C[C@@H](O)CC(=O)O3)[C@H]21,26.7%

row,Compound,"cell viability, % of control (lower = more cytotoxic)"
1,N[C@@H]1CONC1=O,150%
2,NCCc1ccc(O)c(O)c1,14.2%
3,CC(C)(Sc1ccc(CCN(CCCCC2CCCCC2)C(=O)NC2CCCCC2)cc1)C(=O)O,75.1%
4,CC(c1cc2ccccc2s1)N(O)C(N)=O (stereo not given),150%
5,Cc1cc(C=c2sc3nc4ccccc4n3c2=O)c(C)n1-c1ccccc1,74.1%
6,O=S(=O)(N=Cc1c(O)ccc2ccccc12)c1cccs1,98%
7,CS(=O)(=O)Oc1ccc2c(NC(N)=O)c(C(=O)c3ccc(Cl)cc3Cl)oc2c1,153%
8,COc1cc(Oc2ccnc3cc(OC)c(OC)cc23)ccc1NC(=O)NC(C)c1nccs1 (stereo not given),98.9%
9,O=c1n(CCCN2CCN(c3cccc(Cl)c3)CC2)nc2ccccn12,165%
10,Nc1cccc(S(=O)(=O)N2CCCN(S(=O)(=O)c3ccc4c(c3)OCCO4)CC2)c1,162%
11,OC(CN1CCC(Cc2ccc(F)cc2)CC1)c1ccc(Cl)cc1 (stereo not given),156%
12,Cc1cc2c(C(C)C)c(O)c(O)c(C=O)c2c(O)c1-c1c(C)cc2c(C(C)C)c(O)c(O)c(C=O)c2c1O,14.5%
13,Nc1ccc(S(=O)(=O)Nc2ccnn2-c2ccccc2)cc1,153%
14,CCC(C)n1ncn(-c2ccc(N3CCN(c4ccc(OC[C@H]5CO[C@](Cn6cncn6)(c6ccc(Cl)cc6Cl)O5)cc4)CC3)cc2)c1=O (stereo not given in full),92.6%
15,Cc1cnc(Nc2ccc(OCCN3CCCC3)cc2)nc1Nc1cccc(S(=O)(=O)NC(C)(C)C)c1,112%
16,C[C@]12CC[C@H](O)CC1=CC[C@@H]1[C@H]2CC[C@]2(C)C(c3cccnc3)=CC[C@H]12,60.5% [at 23.2 µM]
17,Cc1ccccc1C(C(=O)NC1CCCC1)N(C(=O)Cn1cnc2ccccc21)c1cccc(F)c1 (stereo not given),30.2%
18,Cn1c(=O)c(F)c(Nc2ccc(I)cc2F)c2c(=O)n(C[C@@H](O)CO)cnc21,18%
19,CCC(=O)N[C@H]1CC[C@H](C(=O)N(C)c2ccc(-c3nc4ccccc4o3)cc2)C1,198%
20,O=c1[nH]cnc2[nH]ncc12,124%
